Screening results from PubChem.
Sampled rows, rich in hits. Any-hit rate of the full collection: about 1.5%.
VLA-4 antagonist: inhibitors of LDV-FITC binding to Mn2+-activated VLA-4, primary screen, Jurkat cells. LDV-FITC binding with Mn2+, flow cytometry; 100% = Mn2+-driven binding gain fully reversed. Integrin alpha-4 (Homo sapiens), P13612. inhibition, % at 10 µM (by protocol). 0.2% of 24,000 active;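 active means inhibition above 50%; inconclusive means compound itself fluorescent, judged against control cell fluorescence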;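 further: 0% = Mn2+ stimulated cells lacking compound and 100% = ligand binding without Mn2+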
LNCaP diff act: activators of LNCaP prostate cell differentiation, primary screen, flow cytometry side scatter. 4 d. side scatter shift, % at 10 µM. 0.56% of 24,000 active. AID 795, 2007;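 active means side scatter shift above 30%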;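 further: androgen-responsive LNCaP prostate cancer cells in charcoal-stripped serum medium; percent of cells past a gate set so DMSO wells show 10% shift; higher shift means more granular cells and more differentiation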
VLA-4 allo ag: enhancers of LDV-FITC binding to VLA-4 integrin, primary screen, Jurkat cells, flow cytometry | Integrin alpha-4 (Homo sapiens), P13612 | activation, % at 10 µM (by protocol) | 24,000 tested, under 10 active | AID 528, 2006;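 active means fluorescent ligand binding to cells raised by more than 40% of the manganese-induced maximum; inconclusive means compound's own fluorescence above 85% of the ligand control signal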;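 further: 0% = ligand binding without compound and 100% = manganese-stimulated maximal binding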
Jurkat autofluor: compound autofluorescence on Jurkat cells, primary screen, artefact control for VLA-4 allosteric ligand project, cell-based, flow cytometry. fluorescence ratio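 (tested at 10 µM compound in the well)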. 0.61% of 24,000 active. AID 576, 2007. stronger effect = higher value; 1 = vehicle-only cell background;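 active means fluorescence ratio above 2.44, which is 1 plus 3 SD of all ratios; inconclusive means signal too bright to measure linearly, ratio around 10 or more; inactive means fluorescence ratio below 2.44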;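 further: green fluorescence of cells measured with 488 nm excitation and 530 nm emission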
An asterisk follows results filed as active; ? = inconclusive.

SMILES | VLA-4 antagonist | LNCaP diff act | VLA-4 allo ag | Jurkat autofluor
COc1ccc(-c2cc(C(F)(F)F)nc(N3CCCCCC3)n2)cc1 | -21 | 10 | 2 | 1.1
COc1cc(-n2nc(C)c3c2OC(N)=C(C#N)C3c2ccccc2)c(Cl)c(Br)c1O (centres undefined) | ? | 6 | ? | 3*
COc1ccc(-c2noc(CCC(=O)NCCCN3CCC(C)CC3)n2)cc1 | 3 | 2 | 4 | 1
Cc1ccc(-c2noc(CCC(=O)NCCCN3CCN(c4cccc(Cl)c4)CC3)n2)cc1 | ? | 44* | ? | 1.1
Cc1nn(-c2ccc(F)cc2)c(C)c1NS(=O)(=O)c1ccc(Cl)cc1 | -16 | 2 | 2 | 1
Cc1ccc(-c2noc(CCC(=O)NCCCN3CCN(c4ccc(F)cc4)CC3)n2)cc1 | ? | 38* | ? | 1.1
CN(C(=O)Cn1c(=O)n(CCCCC(=O)NC2CCCC2)c(=O)c2ccccc21)C1CCCCC1 | -12 | 7 | 0 | 0.96
CCOC(=O)c1cnn(-c2cc(C)c3cc(C)cc(C)c3n2)c1N | 2 | 32* | 3 | 1.1
Cc1nc(NCc2ccccn2)c2ccccc2n1 | ? | 11 | ? | 2.8*
Cc1cc(C)nc(N2CCC(C(=O)Nc3ccc(Oc4ccccc4)cc3)CC2)n1 | 8 | 33* | 2 | 0.99
CCOC(=O)c1nnn(-c2nonc2N)c1-c1ccc(OC)cc1 | -9 | 8 | 5 | 1
Cc1nn(-c2ccccc2)c2c1C(c1c(C)[nH]c(C#N)c1C)C(C#N)=C(N)O2 (centres undefined) | -6 | 10 | -3 | 1.1
Cn1cccc1Cc1nnc(SCC(=O)Nc2ccc3c(c2)OCO3)n1-c1ccc(F)cc1 | 6 | 16 | 1 | 0.95
CCOc1ccc(C(=O)N2CCC(C(=O)c3ccc4c(c3)OCCO4)CC2)cc1 | 18 | 15 | -7 | 1.1
Cc1cc(C)nc(N2CCC(C(=O)NCc3cccc(C(F)(F)F)c3)CC2)n1 | -28 | 16 | 8 | 1.1
COc1ccc(-c2cc(C(F)(F)F)nc(N3CCN(C)CC3)n2)cc1 | -6 | 43* | -3 | 1
Cc1ccc(-c2noc(CCC(=O)NC3CCN(Cc4ccccc4)CC3)n2)cc1 | ? | 32* | ? | 1.1
